# Source: PubChem BioAssay
# The list is not random: actives were taken first. Their share in the collection is about 7.8%.
# Vaccinia Venus = vaccinia inhibition (Venus reporter); 330,000 tested, 0.46% active; Potency, µM (doses to about 36.5 µM), inactives show at the highest dose activity change, negative = inhibition, most hits filed as inhibitors; AID 720580; Vaccinia virus Venus reporter expression, fluorescence; calls by dose curve; tested in A549 cells; also: potency is read from the fitted curve at half-maximal effect; nearly all actives have a fitted effect of over 30% in size
# Lassa entry inh = inhibitors of Lassa virus binding or cell entry. Potency, µM (doses to about 37.9 µM), inactives show at the top dose activity change, negative = inhibition, hits mostly inhibitors. 300,000 tested, 1.2% active. Lassa virus pseudotype entry inhibition, cell reporter; calls by dose curve; tested in HEK293 cells; also: potency is read from the fitted curve at half-maximal effect; nearly all actives have a fitted effect of over 50% in size
# MARV entry inh = inhibitors of Marburg virus binding or cell entry. Marburg virus pseudotyped entry inhibition, cell reporter. Potency, µM (doses to about 37.8 µM), for the others: top-dose activity change, negative = inhibition, hits mostly inhibitors. 300,000 tested, 1.8% active; calls by dose curve; tested in HEK293 cells; also: potency is read from the fitted curve at half-maximal effect
# HCV inh = blocks hepatitis C virus; Huh7.5.1 HCVcc-Cre infection, luciferase reporter, 44 h; Potency, µM (titrated, usually from 41.8 µM), for inactives: at the top dose activity change, negative = inhibition, actives largely listed as inhibitors; 340,000 tested, 3.4% active; active = well fitted inhibition curve with a large enough effect; inconclusive = small, poorly fitted or top-dose-only effect, or another doubt; inactive = no such curve, though single readings can be large or run the other way; also: potency is read from the fitted curve at half-maximal effect
#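 Cells (1,000/well) were plated 4 h before compound, then infected with HCVcc-Cre virus (~0.5 moi). After 44 h further culture, infection was read as luciferase luminescence following a 15 min substrate incubation at room temperature.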
# VACV mCherry inh = inhibitors of vaccinia virus infection (mCherry reporter signal). 310,000 tested, 0.63% active. AID 720579. Potency, µM (titrated, usually from 36.5 µM), without a hit: top-dose activity change, negative = inhibition, actives largely listed as inhibitors. Vaccinia virus mCherry reporter infection, fluorescence; calls by dose curve; tested in A549 cells; also: potency is read from the fitted curve at half-maximal effect; nearly all actives have a fitted effect of over 35% in size
# HCMV antiviral = human cytomegalovirus inhibition; HFF cells, HCMV-luciferase reporter, 72 h; stronger effect = lower value; activity change, negative = inhibition, % at 57.5 µM; 410,000 tested, 4.5% active; AID 1259415; in the data active = activity change below about -60%; inconclusive = no clear call, values can overlap the other calls; inactive = above about -39%
#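 Compounds were evaluated in HFFs infected with an HCMV luciferase reporter virus (MOI 1 PFU/cell). Luciferase in lysates collected 72 h post infection served as the replication measure.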
# Numbers without * were called inactive; i = inactive; ? = inconclusive; nt = not tested or not shown; ! = not confirmed by another sample; [ ] = another dose, or the depositor's remark. % is scaled to controls: 0 for no effect and ±100 for the full control effect.
SMILES,Vaccinia Venus,Lassa entry inh,MARV entry inh,HCV inh,VACV mCherry inh,HCMV antiviral
CCCCCc1c(-c2ccc(F)cc2)ncn1CCc1ccccc1OC,-27%,nt,nt,nt,?,-28
c1ccc(-c2cn3ccccc3n2)cc1,-5%,-16%[46.1 µM],11µM*,2%,-7%,94
Nc1c(S(=O)(=O)O)cc(Nc2ccc(Nc3nc(Cl)nc(Nc4ccc(S(=O)(=O)O)cc4)n3)c(S(=O)(=O)O)c2)c2c1C(=O)c1ccccc1C2=O,-29%,?,14µM*,nt,-12%,nt
N=c1sccn1CC(=O)NCc1ccc(Cl)cc1Cl,-4%,8%[46.1 µM],13µM*,-9%,i,-35
COc1ccc(C2=NN(CC(=O)NCCc3ccc(OC)c(OC)c3)C(=O)CC2)cc1,-5%,17%[46.1 µM],nt,nt,-6%,44
NC(=O)C1CCN(CC(=O)c2c[nH]c3ccc(F)cc23)CC1,-1%,10%,5%,13%,-11%,6
Cn1c(Nc2ccccc2)nc2cnc(-c3ccc(S(C)(=O)=O)cc3)cc21,nt,nt,nt,nt,nt,-4
COc1cc2sc(-c3ccc(S(C)(=O)=O)cc3)c(-c3ccc4c(c3)OCO4)c2cc1OC,-18%,nt,nt,2.8µM*,?,-28
Oc1cc2c(cc1O)C(c1ccccc1)CNCC2 (stereo unspecified),-11%,?,16µM*!,-23%,-15%,-31
COc1cc(C(=O)N/N=C/c2ccc(OC)c(CN3CCN(c4ccc(F)cc4)CC3)c2)ccc1O,nt,-23%,?,25µM*,nt,-25
CCCCN(Cc1ccccc1)S(=O)(=O)c1cc(Br)cc2c1N(C(C)=O)C(C)C2 (stereo unspecified),-22%,?,?,5µM*,-30%,-65*
O=C(Nc1cccc(C(F)(F)F)c1)c1cccn(Cc2ccc3c(c2)OC(F)(F)O3)c1=O,nt,7%,?,1%,nt,-16
Brc1ccc2[nH]c3c(N4CCc5ccccc5C4)ncnc3c2c1,nt,-28%,?,3.5µM*,nt,nt
CCCCn1nc(NC(=O)c2cccs2)c2cc3cc(OC)ccc3nc21,-9%,-18%,?,10µM*,nt,-36
Cc1ccc(CNC(=O)CN(C(=O)C2(C)CC(=O)N=C3C=CC=CN32)c2cc(C)ccc2C)cc1 (stereo unspecified),-10%,-12%,-6%[46.1 µM],1%,-11%,38
Cc1cc(C(=O)COC(=O)c2ccc(N)c([N+](=O)[O-])c2)c(C)n1Cc1ccc2c(c1)OCO2,-7%[7.34 µM],nt,nt,13µM*,-21%[7.34 µM],-25
O=C(/C=C/Sc1ccc(C(F)(F)F)cn1)c1ccccc1,nt,nt,nt,10µM*,nt,51
CCC(CCC(C)C1CCC2C3CCC4CC(O)CC[C@@]4(C)C3CC[C@@]12C)C(C)C (stereo partly specified),-1%,nt,nt,nt,-8%,nt
O=[N+]([O-])c1cc(Cl)cc2c1nc(NCCO)c1ccccc12,?,-9%[46.1 µM],?,2µM*,0.89µM*,-95*
Cc1ccc(CSc2nnc(SCC(=O)N/N=C/c3c(C)nn(-c4ccccc4)c3C)s2)cc1,-1%,8.2µM*,?,?,-14%,-9
Cc1ccc2c(c1)nnn2C1CCN(S(=O)(=O)c2ccc(C(=O)N3C(C)CCCC3C)cc2)CC1 (stereo unspecified),-28%,?,7.9µM*,6.3µM*,-22%,-73*
COc1ccc(-n2c(SCC#N)nc3ccccc3c2=O)cc1,-28%,-2%,-2%,3%,nt,?
COc1ccc(Cl)cc1NC(=O)CN1CCc2ccccc2C1,nt,nt,nt,?,nt,-75*
Cc1oc(-c2ccc(Cl)cc2)nc1CS(=O)CC(=O)NCCCN1CCN(Cc2ccccc2)CC1 (stereo unspecified),nt,nt,nt,1.3µM*,nt,-93*
CCN1CCN(c2ncnc3scc(-c4ccc(C)c(C)c4)c23)CC1,-3%,-14%,?,?,-6%,-67*
Clc1ccc(C2=C3CCCCn4c(-c5ccccc5)c[n+](c43)C2)cc1,-12%,-21%,?,-18%,-16%,-9
COc1cccc(-c2cc(C(=O)NCCc3ccc(C)cc3)[nH]n2)c1,0%,-23%[46.1 µM],nt,nt,-7%,-4
COC(=O)c1ccc(C(=O)OC)c(NC(=O)c2c(-c3ccccc3)c(-c3ccccc3)nn(C)c2=O)c1,-26%,3%[46.1 µM],24%[46.1 µM],nt,-21%,-6
CCOc1cc2[nH]c(=O)n(CCC(=O)N3CCN(c4ccccc4OC)CC3)c(=O)c2cc1OCC,nt,-7%,1%,13%,nt,2
CC(C)(C)NC[C@@H](O)COc1cccc2c1CCCC2=O,-13%,nt,nt,4%,i,-38
